Sampled rows, rich in hits. Any-hit rate of the full collection: about 2.4%.
Cruzain Triton: inhibitors of Trypanosoma cruzi cruzain with detergent; P25779; purified cruzain, Z-FR-AMC fluorescence, 0.01% Triton; Potency, µM, usual class: inhibitors; 0.43% of 200,000 active; AID 1478; also: nearly all actives have a fitted effect of over 40% in size
Target sequence (P25779 123-467 limits assumed): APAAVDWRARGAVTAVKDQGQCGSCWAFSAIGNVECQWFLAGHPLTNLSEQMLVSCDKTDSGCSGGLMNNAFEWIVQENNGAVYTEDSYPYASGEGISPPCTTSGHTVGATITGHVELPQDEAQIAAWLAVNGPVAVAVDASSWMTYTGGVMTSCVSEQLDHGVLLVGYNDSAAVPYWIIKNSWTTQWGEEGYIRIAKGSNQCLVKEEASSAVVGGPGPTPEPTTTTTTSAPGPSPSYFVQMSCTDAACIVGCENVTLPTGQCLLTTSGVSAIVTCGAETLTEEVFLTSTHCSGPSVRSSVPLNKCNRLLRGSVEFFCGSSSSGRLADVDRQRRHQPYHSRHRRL
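In this qHTS format, compounds are incubated with 1.5 nM cruzain for 15 min at room temperature before 2 uM Z-FR-AMC is added. Release of AMC is followed at 360/450 nm, and progress is taken as the 60 s fluorescence difference.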
Cruzain noTriton: cruzain (T. cruzi) inhibition without detergent; P25779; purified cruzain, Z-FR-AMC fluorescence, no detergent; Potency, µM, hits mostly inhibitors; 2.3% of 200,000 active; also: nearly all actives have a fitted effect of over 40% in size
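Purified cruzain at 1.5 nM, pre-incubated 15 min with compound at room temperature in 100 mM sodium acetate pH 5.5, 5 mM DTT, 0.00005% Triton X-100. Reaction started with 2 uM Z-FR-AMC; AMC fluorescence increase over 60 s gives rate.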
Hits are given with their value; – = inactive; ? = inconclusive. Calls follow the shape of the dose curve; as a rule, active = well fitted curve in the direction sought with a large enough effect; inconclusive = small, poorly fitted or top-dose-only effect, or another doubt; inactive = no such curve, though single readings can be large; an effect the other way counts as inactive or inconclusive.

SMILES | Cruzain Triton | Cruzain noTriton
Cc1cc(C(=O)CN2C(=O)NC(C)(c3ccccc3)C2=O)c(C)n1CC1CCCO1 (stereo not given) | – | –
CCc1cccc(CC)c1NC(=O)C1SC(=Nc2ccccc2C)C(c2nc3ccccc3s2)=C1N (stereo not given) | – | 6.3µM
CN(C(=O)COC(=O)CNC(=O)c1sc2ccccc2c1Cl)c1ccccc1 | 8.91µM | 7.94µM
COc1ccc(-c2noc(-c3ccc(NC(C)c4ccccc4)c([N+](=O)[O-])c3)n2)cc1OC (stereo not given) | – | 13µM
Cn1c(=O)n(C)c2cc(/C=N/NC(=S)NCc3ccccc3)ccc21 | 11µM | ?
COc1ccc(C(=S)N2CCCCCC2)cc1 | 14.1µM | –
COc1ccc(C(=O)/C=C/c2cn(CC(O)CN3CCc4ccccc43)c3ccccc23)cc1OC (stereo not given) | – | –
O=C(Cn1nc2c(cc1=O)CCCC2)Nc1ccc(F)cc1F | – | –
CC(C)c1nnc(NC(=O)CCN2C(=O)c3ccccc3C2=O)s1 | – | –
O=C(Oc1ccc(N(Cc2cccs2)C2=NS(=O)(=O)c3ccccc32)cc1)c1ccccc1Cl | – | 10µM
CCOC(=O)c1c(NC(=O)COc2ccccc2Br)sc2c1CCCCC2 | – | –
O=C(O)CSc1nc2ccc(NC(=O)COc3ccc(Cl)cc3)cc2s1 | – | –
COc1ccc(-c2cc(C(F)(F)F)nc(N3CCCCCC3)n2)cc1 | – | –
COc1cc(C(=O)NC(=S)Nc2ccc3c(c2)C(=O)N(C)C3=O)cc(OC)c1OC | – | –
CNc1ncc(C(=O)c2ccc(Cl)c(Cl)c2)s1 | – | –
Cc1nnc(SCC(=O)N2CC(=O)Nc3ccccc32)n1-c1ccccc1 | – | –
Cc1cc(C)nc(SCc2cc(=O)c(OC(=O)c3ccc(Br)o3)co2)n1 | ? | –
Cc1cccc(C2=NN(c3ccccc3)[C@H](CO)[C@H]2c2ccc(Cl)cc2)c1 | – | 35µM
Cc1c(O)nc(SC2CC(=O)N(c3ccccc3)C2=O)[nH]c1=O (stereo not given) | – | –
COC(=O)c1ccc2c(=O)n(Cc3ccco3)c(SCC(=O)Nc3ccc(C)c(Cl)c3)nc2c1 | – | 6.3µM
CC(C)c1ccc(NC(=O)Cc2ccc(NC(=O)N3CCCCc4ccccc43)cc2)cc1 | – | –
COc1ccc(N2CCN(Cc3cc(=O)oc4cc5c(cc34)CCCC5)CC2)cc1 | – | 13µM
Cc1cc(C)c2cc(CN(CCN3CCCC3)C(=O)Nc3ccc(F)cc3)c(=O)[nH]c2c1 | – | ?
Cc1c(C)c2cc(Cl)c(O)c(CN3CCCCC3)c2oc1=O | ? | –
Cc1nnc(SCC(=O)N2CC(=O)Nc3ccccc32)n1C | – | –
SMILES | Cruzain Triton | Cruzain noTriton
O=C(CSc1nnc(SCc2cccc3ccccc23)s1)N/N=C/c1c[nH]c2ccccc12 | – | –
CN(C(=O)Oc1ccc(C(=O)c2ccc(Cl)cc2)cc1)c1ccccc1 | – | –
Clc1ccc(CSC(Cn2ccnc2)c2ccc(Cl)cc2Cl)cc1 (stereo not given) | – | –
CC(=O)N1CCOc2cc(S(=O)(=O)NCc3ccc(F)cc3)c(C)cc21 | – | –
CNC(=O)c1ccsc1NC(=O)c1sc2ccccc2c1Cl | – | –
CCCN(CCC)S(=O)(=O)c1ccc(C(=O)Nc2cccc(-c3nc4ccccc4[nH]3)c2)cc1 | – | 7.9µM
CCSc1nc2c([nH]c3ccccc32)c(=O)n1-c1cccc(OC)c1 | – | –
COc1ccc(-n2c(C)nc3c(cnn3-c3ccc(C)c(C)c3)c2=O)cc1Cl | – | –
COc1ccccc1C(=O)NC(=S)NNC(=O)c1sc2ccccc2c1Cl | – | 2.5µM
Cc1cc(O)ccc1Nc1nc(-c2sc(N)nc2C)cs1 | – | ?
Cc1c(Cl)cccc1NC(=O)c1ncoc1-c1ccco1 | – | –
Brc1ccc(-c2nn3c(Cc4ccccc4)nnc3s2)o1 | – | –
CCOc1ccc2nc(N3CCCC(C(=O)Nc4c(C)cccc4C)C3)sc2c1 (stereo not given) | – | –
O=C(O)C[O][Sb][O]CC(=O)O | – | –
O=c1oc(-c2ccco2)nc2ccccc12 | – | –
CCOc1ccc(C(=O)Nc2ccc(NC(=O)c3cccs3)cc2)cc1[N+](=O)[O-] | – | 7.94µM
COC(=O)C1=C(C)N(c2cccc3ccccc23)C(=O)C1 | – | –
c1coc(-c2nc(-c3ccco3)c(-c3ccco3)nc2-c2ccco2)c1 | 7.94µM | ?
COc1ccc(-c2cc(C(N)=O)nc(N3CCCCCC3)n2)cc1 | – | 31.6µM
O=S(=O)(c1ccc(-c2nc3ccccc3s2)cc1)N1CCCC1 | – | 25.1µM
OCCNC1=NCCN1 | – | –
Cc1cccc(-n2c(O)c(C=Nc3ccc(O)cc3)c3ccccc3c2=O)n1 | – | ?
COc1ccc([N+](=O)[O-])cc1NC(=O)CC(c1ccccc1)c1ccccc1 | – | 25µM
c1coc(-c2nc3ccccc3nc2-c2ccco2)c1 | 14.1µM | 12.6µM
CCOc1cc(S(=O)(=O)N2CCN(c3ccc(F)cc3)CC2)c(OCC)cc1-n1cnnn1 | – | ?
SMILES | Cruzain Triton | Cruzain noTriton
CC(Sc1nnc(-c2ccc(C(C)(C)C)cc2)n1C)C(N)=O (stereo not given) | – | –
NS(=O)(=O)c1cc(Br)c(N=Nc2ccc(O)c3ncccc23)c(Br)c1 | – | –
CCCCCC(=O)Nc1ccc(N2CCN(S(C)(=O)=O)CC2)cc1 | – | –
Oc1cccc2cccnc12 | – | –
O=C1/C(=C/c2cccs2)NC(=S)N1C1CC1 | – | –
COc1ccc(C)cc1N(C(=O)CNC(=O)c1ccco1)C(C(=O)NC1CCCC1)c1cccnc1 (stereo not given) | – | –
C(=N\Nc1nc(-c2ccccc2)cs1)/c1cccnc1 | – | –
Cc1cc(Br)c(OCc2ccc(C(=O)N/N=C3\CC4CC=CC34)cc2)c(Br)c1 (stereo not given) | – | 20µM
Cn1ccnc1SCC(=O)c1cc2ccccc2o1 | – | 25.1µM
O=[N+]([O-])c1cccc2ccc(/C=C/c3ccc(F)cc3)nc12 | – | –
COc1cccc(-c2cc(NCc3ccc(OC)cc3OC)ncn2)c1 | – | –
COc1ccc(NC(=O)C23CC4CC(C2)CC(n2cnc(Br)n2)(C4)C3)cc1OC | – | –
Cc1ccc(NC(=O)Nc2nnc(SCC(=O)N(C(C)C)C(C)C)s2)cc1 | – | –
Cc1cc(C)c2oc(-c3ccc(C)c(NC(=S)NC(=O)c4cccs4)c3)nc2c1 | – | 7.94µM
O=C(Nc1cccc2ccccc12)c1nn(C23CC4CC(CC(C4)C2)C3)cc1Br | – | 10µM
Cc1ccccc1NC(=O)Cn1nnc(S(=O)(=O)c2ccc(C(C)(C)C)cc2)c1N | – | 7.9µM
Cc1ccc(S(=O)(=O)CCC(=O)OCC(=O)c2c[nH]c3ccccc23)cc1 | – | 20µM
Cc1ccc(S(=O)(=O)NC(=O)c2ccc(-c3ccc(C)c4ccccc34)o2)cc1 | 25.1µM | –
CC(C)(C)C(=O)/C=c1\[nH]c(=O)/c(=C\c2ccc(C#N)cc2)s1 | – | ?
CC(=O)N1CCC2(CC1)CN(Cc1ccc(C#N)cc1)C2 | – | –
COC(=O)c1ccc(/C=N/Nc2nc(-c3ccc(C)cc3)cs2)cc1 | – | 13µM
COCCn1c(=NC(=O)c2ccc(S(=O)(=O)N3CCc4ccccc4C3)cc2)sc2cc(S(N)(=O)=O)ccc21 | – | ?
COc1ccc(C(=O)COC(=O)c2cc(-c3cccs3)nc3ccccc23)cc1 | – | 20µM

Screening results: PubChem BioAssay, National Center for Advancing Translational Sciences (NCATS)
